To fix the notation:
T1: RBFOX1 RRM (Homo sapiens, UniProt Q9NWB1 109-208)
T1 sequence: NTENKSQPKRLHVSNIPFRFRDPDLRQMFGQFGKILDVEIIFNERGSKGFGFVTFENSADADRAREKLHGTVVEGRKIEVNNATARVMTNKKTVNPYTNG

B1: AUGGUGU (DNA:RNA)
RNA: GGGAGACCGGAAUUCAGAUUGUCCAUGGUGUUUAAAUCCCGUCGUAGCCACCA
DNA 1: CAATCTGAATTCCGGTCTCCC
DNA 2: TGGTGGCTACGACGGGATT
B2: CAUGUGU (DNA:RNA)
RNA: B1 RNA with A25C, U26A, G27U
DNA 1: CAATCTGAATTCCGGTCTCCC
DNA 2: TGGTGGCTACGACGGGATT
B3: AGAAGGC (DNA:RNA)
RNA: B1 RNA with U26G, G27A, G28A, U29G, U31C
DNA 1: CAATCTGAATTCCGGTCTCCC
DNA 2: TGGTGGCTACGACGGGATT
B4: GAAUGAG (DNA:RNA)
RNA: GGGAGACCGGAAUUCAGAUUGUCCGAAUGAGUUAAAUCCCGUCGUAGCCACCA
DNA 1: CAATCTGAATTCCGGTCTCCC
DNA 2: TGGTGGCTACGACGGGATT
B5: GCGUCGU (DNA:RNA)
RNA: B1 RNA with A25G, U26C, G28U, U29C
DNA 1: CAATCTGAATTCCGGTCTCCC
DNA 2: TGGTGGCTACGACGGGATT
B6: AUGCCGG (DNA:RNA)
RNA: B1 RNA with G28C, U29C, U31G
DNA 1: CAATCTGAATTCCGGTCTCCC
DNA 2: TGGTGGCTACGACGGGATT
B7: AGCGCGG (DNA:RNA)
RNA: B1 RNA with U26G, G27C, U29C, U31G
DNA 1: CAATCTGAATTCCGGTCTCCC
DNA 2: TGGTGGCTACGACGGGATT
B8: AGAACUA (DNA:RNA)
RNA: B1 RNA with U26G, G27A, G28A, U29C, G30U, U31A
DNA 1: CAATCTGAATTCCGGTCTCCC
DNA 2: TGGTGGCTACGACGGGATT
B9: UGGUUGU (DNA:RNA)
RNA: B1 RNA with A25U, U26G, G28U
DNA 1: CAATCTGAATTCCGGTCTCCC
DNA 2: TGGTGGCTACGACGGGATT
B10: UGAUUGA (DNA:RNA)
RNA: B1 RNA with A25U, U26G, G27A, G28U, U31A
DNA 1: CAATCTGAATTCCGGTCTCCC
DNA 2: TGGTGGCTACGACGGGATT
B11: UGCCUCG (DNA:RNA)
RNA: B1 RNA with A25U, U26G, G27C, G28C, G30C, U31G
DNA 1: CAATCTGAATTCCGGTCTCCC
DNA 2: TGGTGGCTACGACGGGATT
B12: UGAUUAA (DNA:RNA)
RNA: B4 RNA with G25U, A26G, G29U, G31A
DNA 1: CAATCTGAATTCCGGTCTCCC
DNA 2: TGGTGGCTACGACGGGATT
B13: UGCCCGC (DNA:RNA)
RNA: B1 RNA with A25U, U26G, G27C, G28C, U29C, U31C
DNA 1: CAATCTGAATTCCGGTCTCCC
DNA 2: TGGTGGCTACGACGGGATT
B14: UGUUUGG (DNA:RNA)
RNA: B1 RNA with A25U, U26G, G27U, G28U, U31G
DNA 1: CAATCTGAATTCCGGTCTCCC
DNA 2: TGGTGGCTACGACGGGATT
B15: UGAUCGA (DNA:RNA)
RNA: B4 RNA with G25U, A26G, G29C, A30G, G31A
DNA 1: CAATCTGAATTCCGGTCTCCC
DNA 2: TGGTGGCTACGACGGGATT
B16: UGAUCCG (DNA:RNA)
RNA: B4 RNA with G25U, A26G, G29C, A30C
DNA 1: CAATCTGAATTCCGGTCTCCC
DNA 2: TGGTGGCTACGACGGGATT
B17: UGGUUUG (DNA:RNA)
RNA: B1 RNA with A25U, U26G, G28U, G30U, U31G
DNA 1: CAATCTGAATTCCGGTCTCCC
DNA 2: TGGTGGCTACGACGGGATT
B18: UGCCUGA (DNA:RNA)
RNA: B1 RNA with A25U, U26G, G27C, G28C, U31A
DNA 1: CAATCTGAATTCCGGTCTCCC
DNA 2: TGGTGGCTACGACGGGATT
B19: CGAUCGA (DNA:RNA)
RNA: B4 RNA with G25C, A26G, G29C, A30G, G31A
DNA 1: CAATCTGAATTCCGGTCTCCC
DNA 2: TGGTGGCTACGACGGGATT
B20: UGCCUGC (DNA:RNA)
RNA: B1 RNA with A25U, U26G, G27C, G28C, U31C
DNA 1: CAATCTGAATTCCGGTCTCCC
DNA 2: TGGTGGCTACGACGGGATT

Residue numbers refer to the chain shown, from its start. The full ranking holds about 16,000 sequences; the median of “ka relative to ugcaugu” is about 0.0091, and the highest 2% start at about 0.032. The sample as a whole holds a higher share of the highest values than the screen did.

This assay deals with T1, RBFOX1 RRM. Put plainly: EMSA; HiTS-Eq, 1 nM pool, 10 min; buffer printed only for the single-RNA assays: 10 mM Tris pH 7.5, 150 mM NaCl, 3.4 mM EDTA, 0.001% NP-40, 30 C. The note with it: tags: His6 N-terminal (pET28a); label: 5' 32P. An outline of the steps:
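A pool of RNA with 7 randomized nucleotides, 5′-radiolabelled and with DNA-annealed flanks, was equilibrated at 1 nM for 10 min in 50 µL with purified RbFox RRM, wild type or mutant, across increasing protein concentrations. Free RNA was separated by 8% native PAGE, excised, reverse-transcribed, barcoded by PCR and sequenced. Relative association constants were obtained from read-count changes of each RNA species versus the control reaction and normalised to the cognate motif.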
Background: In EMSA bound probe runs differently from free probe, usually more slowly.
B1: the binding signal was 0.0152 KA relative to UGCAUGU.

On to B2, for which the binding signal is 0.0132 KA relative to UGCAUGU.

Consider B3, for which the binding signal was 0.00991 KA relative to UGCAUGU.

In the case of B4, the binding signal was 0.0255 KA relative to UGCAUGU.

B5: the binding signal is 0.0171 KA relative to UGCAUGU.

For the molecule B6, the binding signal is 0.0153 KA relative to UGCAUGU.

In the case of B7, the binding signal is 0.0172 KA relative to UGCAUGU.

Regarding B8, the binding signal is 0.00165 KA relative to UGCAUGU.

For B9, the binding signal was 0.0314 KA relative to UGCAUGU.

With B10, the binding signal is 0.028 KA relative to UGCAUGU.

In the case of B11, the binding signal is 0.0235 KA relative to UGCAUGU.

In the case of B12, the binding signal was 0.00933 KA relative to UGCAUGU.

Consider B13, for which the binding signal was 0.0206 KA relative to UGCAUGU.

Take B14: the binding signal was 0.0271 KA relative to UGCAUGU.

On to B15, for which the binding signal is 0.0347 KA relative to UGCAUGU.

As to B16, the binding signal was 0.0149 KA relative to UGCAUGU.

B17: the binding signal is 0.0372 KA relative to UGCAUGU.

For B18, the binding signal is 0.0398 KA relative to UGCAUGU.

Take B19: the binding signal is 0.0185 KA relative to UGCAUGU.

For B20, the binding signal is 0.0698 KA relative to UGCAUGU.
